# From PubChem BioAssay (NCATS)
# Records with an inconclusive call do not appear. Active and inactive are the calls of the source. Calls come from the whole dose curve.
# Assay: Confirmatory qHTS to identify inhibitors of SARS-CoV-2 cell entry (AID 1645844); note: nearly all actives have a fitted effect of over 45% in size
# Details: SARS-CoV-2 pseudotyped particle cell entry, luciferase; series mostly up to 57.2 µM
# Text: Assay Provider: Wei Zheng, Ph.D.
# National Center for Advancing Translational Sciences, National Institute of Health, Rockville, MD.
# SARS-CoV-2 spike protein, within the viral envelope, mediates viral attachment and infection of host cells. The SARS-CoV-2 spike protein specifically binds to the host receptor ACE2 (Angiotensin-converting enzyme 2). This interaction promotes endocytosis of the viral particle, additional events lead to viral-host cell membrane fusion and release of the viral contents, allowing viral replication.
# While SARS-CoV-2 requires BSL-3 facilities for live virus work, pseudotyped partices (PP) that incorporate SARS-CoV-2 spike proteins without replication elements could facilitate studies on viral entry mechanisms in a BSL-2 setting. This PP cell entry assay could also enable screening of small molecule compound libraries in BSL-2 setting to identify inhibitors of SARS-CoV-2 cell entry.
# SEQUENCE No. (e.g., 1, 2, 3, etc.); […] (e.g., Cells, Incubation, Reagent, etc.); VALUE and DESCRIPTION.
# 1. Cells. Seed 1500 HEK293-ACE2 cells (Expi293F with stable expression of human ACE2) in 2 uL/well media (DMEM, 10% FBS, 1x L-glutamine, 1x Pen/Strep, 1 ug/ml puromycin) in white 1536-well assay plates (Greiner #782073).
# 2. Incubation. Incubate at 37C with 5% CO2 overnight (~16 h).
# 3. Compounds. Dispense 23 nL/well compounds in DMSO via pin transfer.
# 4. Incubation. Incubate for 1 hr at 37C 5% CO2.
# 5. Reagent. Dispense 2 uL/well of SARS-CoV-2-S pseudotyped particles (PP). [a] PPs are produced with murine leukemia virus pseudotyping). [b] SARS-CoV-2-S is Wuhan-Hu-1 sequence (BEI #NR-52420) with C-terminal 19 amino acid truncation.
# 6. Centrifugation. […]
# 7. Incubation. Incubate at for 48 hr at 37C 5% CO2
# 8. Centrifugation. Remove supernatant with gentle centrifugation using a Blue Washer (BlueCat Bio).
# 9. Reagent. Dispense 4 uL/well of Bright-Glo Luciferase detection reagent (Promega #E2620).
# 10. Incubation. Incubate for 5 min at room temperature.
# 11. Detection. Read luminescence signal (Viewlux plate reader, PerkinElmer). Data was normalized with wells containing SARS-CoV-2-S PP as 100%, and wells containing bald PP (no fusion protein) as 0%.
# Potency is the fitted concentration of half-maximal effect.
row,Compound,Potency
1,O=C1CN(/N=C/c2ccc([N+](=O)[O-])o2)C(=O)N1,21.5 µM (active)
2,CCOc1ccc2nc3cc(N)ccc3c(N)c2c1,24.1 µM (active)
3,Cc1ccc(Nc2nccc(N(C)c3ccc4c(C)n(C)nc4c3)n2)cc1S(N)(=O)=O,21.5 µM (active)
4,Oc1ccc(Cl)c2cccnc12,2.71 µM (active)
5,Cc1cc(NS(=O)(=O)c2ccc(N)cc2)nc(C)n1,inactive
6,Cc1c(C)c2c(c(C)c1O)CCC(C)(COc1ccc(CC3SC(=O)NC3=O)cc1)O2 (stereo unspecified),34.1 µM (active)
7,CC(C)=CCC/C(C)=C/CC/C(C)=C/CCC(=O)OC/C=C(\C)CCC=C(C)C,9.61 µM (active)
8,Cc1nc2ccc(CN(C)c3ccc(C(=O)N[C@@H](CCC(=O)O)C(=O)O)s3)cc2c(=O)[nH]1,0.0271 µM (active)
9,COc1cccc2c1C(=O)c1c(O)c3c(c(O)c1C2=O)C[C@@](O)(C(=O)CO)CC3OC1CC(N2CCOC(OC)C2)C(O)C(C)O1 (stereo partly specified),0.0482 µM (active)
10,CCCCCCNC(=O)n1cc(F)c(=O)[nH]c1=O,8.57 µM (active)
11,Cc1cc2c(cc1CC(=O)c1sccc1S(=O)(=O)Nc1onc(C)c1Cl)OCO2,inactive
12,Nc1nc2[nH]cc(CCc3ccc(C(=O)N[C@@H](CCC(=O)O)C(=O)O)cc3)c2c(=O)[nH]1,1.92 µM (active)
13,CC(C)c1cccc(C(C)C)c1O,inactive
14,Nc1ccn([C@@H]2O[C@H](CO)[C@@H](O)C2O)c(=O)n1 (stereo partly specified),4.29 µM (active)
15,COc1cccc2c1C(=O)c1c(O)c3c(c(O)c1C2=O)C[C@@](O)(C(=O)CO)C[C@@H]3O[C@H]1C[C@H](N)[C@@H](O)[C@H](C)O1,0.0961 µM (active)
16,C[n+]1c2cc(N)ccc2cc2ccc(N)cc21 (tested in a mixture with another compound),6.07 µM (active)
17,COC(=O)C1=C(C)NC(C)=C(C(=O)OCC(C)=O)C1c1ccccc1[N+](=O)[O-] (stereo unspecified),34.1 µM (active)
18,CCN(CC)C(C)CN1c2ccccc2Sc2ccccc21 (stereo unspecified),0.0383 µM (active)
19,CN1[C@@H]2CC[C@H]1CC(OC(c1ccccc1)c1ccccc1)C2 (stereo partly specified),6.81 µM (active)
20,CNCCC=C1c2ccccc2CCc2ccccc21,21.5 µM (active)
21,CC(C)OC(=O)OCOP(=O)(CO[C@H](C)Cn1cnc2c(N)ncnc21)OCOC(=O)OC(C)C,0.0152 µM (active)
